{
  "source": "PubChem BioAssay AID504707",
  "about": "(The Scripps Research Institute Molecular Screening Center, 2011)",
  "note": "Screen size: about 340,000 compounds; about 280 (0.082%) were called active. This is one part of a sample in which actives are shown more often than they occur. Values without a mark were called inactive.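 Rule for the calls: active = percent activation above the mean of all tested compounds plus 3 SD (cut at about 19% in these data); inactive = the rest.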",
  "data": [
    {"target": "cAMP-dependent protein kinase type I-alpha regulatory subunit (Bos taurus) + cAMP-dependent protein kinase catalytic subunit beta (Mus musculus) (UniProt P00514+P68181)", "assay": "compounds dissociating PKAc from R1A subunit – biochemical, fluorescence polarization, Cy5-IP20, bovine R1A, mouse PKAc, primary screen (AID 504707);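 note: higher means more PKAc released from R1A so a rise in polarization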", "conditions": "PKA-R1A dissociation, at 11.4 µM, active compounds read high, scaled: DMSO 0%, 113 µM cGMP 100%", "values": [
      {"compound": "CCc1noc(C)c1C(=O)OCC(=O)c1ccc(NC(=O)CC(C)C)cc1", "activation": "-17.9%"},
      {"compound": "O[C@H]1CN(Cc2cccs2)[C@@H](c2ccc(Cl)cc2)C[C@@H]1n1cc(C2CC2)nn1", "activation": "-6.87%"},
      {"compound": "CC1(c2cccc(Br)c2)NC(=O)N(CC(=O)NCCC2=CCCCC2)C1=O", "note": "(configuration not stated)", "activation": "-3.47%"},
      {"compound": "Cc1cccc(S(=O)(=O)N(C)C[C@@H]2OCc3cnnn3CCCC(=O)N([C@H](C)CO)C[C@@H]2C)c1", "activation": "1.99%"},
      {"compound": "CCOC(=O)C=Cc1ccc(C(=O)OCC)[nH]1", "activation": "1.4%"},
      {"compound": "CCOc1ccc(C2NC(=S)NC3=C2CCc2ccccc23)cc1", "note": "(configuration not stated)", "activation": "-2.38%"},
      {"compound": "Cc1ccc([C@H]2C[C@H](O)[C@@H](n3cc(COC(=O)c4ccccc4)nn3)CN2CC2CCCCC2)cc1", "activation": "-14.8%"},
      {"compound": "C[C@H]1CN([C@@H](C)CO)C(=O)CCCn2cc(nn2)CO[C@@H]1CN(C)S(=O)(=O)c1ccc(-n2cccn2)cc1", "activation": "4.21%"},
      {"compound": "CCOC(=O)c1nc(-c2ccc3c(c2)OCO3)[nH]c1C", "activation": "-2.48%"},
      {"compound": "OCC1OC(n2cnc3c(N4CCCC4)ncnc32)C(O)C1O", "note": "(configuration not stated)", "activation": "2.45%"},
      {"compound": "COc1ccc(NC(=O)C[C@H]2C(=O)N(CCc3ccccc3)C[C@@H]2C)cc1", "activation": "-0.95%"},
      {"compound": "CCOc1ccc(NC(=O)CN(C)C(=O)Cn2c(=O)cnc3ccccc32)cc1OCC", "activation": "-7.12%"},
      {"compound": "CCc1ccc(OC(C)C(=O)Nc2ccc(S(=O)(=O)Nc3cc(C)on3)cc2)cc1", "note": "(configuration not stated)", "activation": "-6.6%"},
      {"compound": "CC1C(=O)N(Cc2cn(CC3CCCCC3)nn2)CCS(=O)(=O)N1Cc1ccc(-c2cccc(N(C)C)c2)cc1", "note": "(configuration not stated)", "activation": "-4.48%"},
      {"compound": "Cc1ccc(-c2ccc(CN3C(C(C)C)C(=O)N(Cc4cn(CCC5OCCCO5)nn4)CCS3(=O)=O)cc2)cc1", "note": "(configuration not stated)", "activation": "-3.03%"},
      {"compound": "O=C(CN1CCN(S(=O)(=O)c2ccc(Cl)s2)CC1)NCc1ccc(Cl)cc1", "activation": "6.31%"},
      {"compound": "Cc1ccc(-c2ccc(CN3C(C(C)C)C(=O)N(Cc4cn(CCC5OCCO5)nn4)CCS3(=O)=O)cc2)cc1", "note": "(configuration not stated)", "activation": "-8.79%"},
      {"compound": "O=C(COc1ccc(Br)cc1)OCC(=O)c1ccc[nH]1", "activation": "-8.33%"},
      {"compound": "C#Cc1cc(N2CCN(C(=O)c3ccoc3)CC2)n2nc(-c3cccc(Cl)c3)cc2n1", "activation": "-0.28%"},
      {"compound": "O=C(COc1ccc(S(=O)(=O)N2CCCC2)cc1[N+](=O)[O-])N1CCCCC1", "activation": "-0.2%"},
      {"compound": "C[C@H]1CN([C@@H](C)CO)C(=O)c2cc(-c3ccccc3F)cnc2O[C@H]1CN(C)C(=O)C1CCOCC1", "activation": "-7.74%"},
      {"compound": "Cc1onc(-c2ccccc2)c1-c1nnc(COC(=O)c2ccc(N(C)C)cc2)o1", "activation": "11.8%"},
      {"compound": "CCOC(=O)c1c(NC(=S)SC)sc(C(=O)N2CCc3ccccc3C2)c1C", "activation": "-7.69%"},
      {"compound": "COc1ccc2c(c1)CCCO[C@]21O[C@H](CCO)C[C@H](O)[C@H]1O", "activation": "-17.7%"},
      {"compound": "O=C1CC[C@@H](C(=O)N2CSC[C@@H]2C(=O)Nc2ccc(C(F)(F)F)cc2)N1", "activation": "0.56%"},
      {"compound": "c1ccc(Cn2nnc3c(NCC4CC4)ncnc32)cc1", "activation": "5.88%"},
      {"compound": "Cc1cc(C)c(C#N)c(SCC(=O)NN2CC(=O)N(c3ccccc3F)CC2=O)n1", "activation": "-8.96%"},
      {"compound": "CCOC(=O)c1cnc(SC)nc1Sc1ccc(Cl)cc1Cl", "activation": "-0.11%"},
      {"compound": "COc1ccc(NC(=O)N(C)C[C@@H]2OCc3cn(nn3)CCCC(=O)N([C@H](C)CO)C[C@H]2C)c(OC)c1", "activation": "1.93%"},
      {"compound": "CCN(CC)C(=O)C1=C(C)N(Cc2ccccc2)C(=O)C(CC(=O)NC(c2ccccc2)c2ccccc2)C1", "note": "(configuration not stated)", "activation": "-7.55%"},
      {"compound": "O=C(C[C@H]1C[C@@H]2c3cc(NC(=O)C4CCC4)ccc3O[C@@H]2[C@H](CO)O1)NC1CCCCC1", "activation": "-5.02%"},
      {"compound": "COc1ccc(CNc2nnnn2C)cc1", "activation": "19.2% (active)"},
      {"compound": "CC(=NNC(N)=O)C1CC2CCC1CC2", "note": "(configuration not stated)", "activation": "-3.74%"},
      {"compound": "COc1ccccc1N1CC(C(=O)Nc2nnc(SCC(=O)NC(C)C)s2)CC1=O", "note": "(configuration not stated)", "activation": "24.3% (active)"},
      {"compound": "C[C@H](CO)N1C[C@H](C)[C@@H](CN(C)C(=O)c2cccc(F)c2)Oc2cc(-c3cncnc3)ccc2S1(=O)=O", "activation": "0.35%"},
      {"compound": "c1ccc2c(c1)nnn2-c1ccncc1", "activation": "-12.8%"},
      {"compound": "CC(OC(=O)c1cccnc1Cl)C(=O)NC1CCCCC1", "note": "(configuration not stated)", "activation": "0.33%"},
      {"compound": "COc1cccc(NC(=O)CN(C)C(=O)c2cc(Cl)nc3ccccc23)c1", "activation": "9.02%"},
      {"compound": "O=C1[C@H]2[C@@H](c3ccc(C(F)(F)F)cc3)N[C@]3(CCCN(Cc4ccc(Br)cc4)C3=O)[C@H]2C(=O)N1Cc1ccccc1", "activation": "-1.26%"},
      {"compound": "O=C(CSc1ccc(Cl)cc1)NC1CC1", "activation": "-0.65%"},
      {"compound": "CC(Sc1ccc(S(=O)(=O)N2CCN(C)CC2)cn1)C(=O)NC1CCCC(C)C1C", "note": "(configuration not stated)", "activation": "1.21%"},
      {"compound": "Cc1ccc(S(=O)(=O)NN=C2CC(C)(C)CC(=O)C2(C)C)cc1", "activation": "-0.8%"},
      {"compound": "C[C@@H]1CN([C@H](C)CO)C(=O)CCCn2cc(nn2)CO[C@H]1CN(C)S(C)(=O)=O", "activation": "-6.01%"},
      {"compound": "N#Cc1ccc(OCC(=O)Nc2nc(-c3ccccn3)cs2)cc1", "activation": "8.97%"},
      {"compound": "O=C(Nc1ccc2c(c1)[C@@H]1C[C@@H](CC(=O)N3CCCCC3)O[C@@H](CO)[C@@H]1O2)NC1CCCCC1", "activation": "19.6% (active)"},
      {"compound": "CC(C)CC1C(=O)N(Cc2cn(CC3CCCCC3)nn2)CCS(=O)(=O)N1Cc1ccc(-c2ccc(Cl)cc2)cc1", "note": "(configuration not stated)", "activation": "-4.01%"},
      {"compound": "C[C@H](CO)N1C[C@H](C)[C@@H](CN(C)S(=O)(=O)c2ccc(Oc3ccccc3)cc2)OCc2cn(nn2)CCCC1=O", "activation": "1.58%"},
      {"compound": "CCCn1c(N)c(C(=O)CSc2nnc(Cc3cccs3)n2C2CC2)c(=O)[nH]c1=O", "activation": "9.54%"},
      {"compound": "CCOc1cc(C(=O)Nc2c(C)ccc3nsnc23)cc(OCC)c1OCC", "activation": "19.5% (active)"},
      {"compound": "CCCCN=C(N)/C(C(=O)OCC)=C(\\O)c1ccc(OC)cc1", "activation": "-0.11%"},
      {"compound": "O=C(CN1C(=O)NC2(CCc3ccccc32)C1=O)NC1CCCCC1", "note": "(configuration not stated)", "activation": "-0.6%"},
      {"compound": "CC(C)CCC(=O)Nc1cc(S(=O)(=O)N2CCOCC2)ccc1N1CCCC1", "activation": "-1.93%"},
      {"compound": "COC(=O)[C@H]1Cc2cnoc2C[C@]1(C)C(=O)O", "activation": "4.79%"},
      {"compound": "CC1CC(NC(=S)N(C)C)CC(C)(C)C1", "note": "(configuration not stated)", "activation": "7.75%"},
      {"compound": "O=C(NN=Cc1ccc2c(c1)CCC2)c1ccccc1O", "activation": "10.6%"},
      {"compound": "C#CCN(C[C@@H]1[C@@H](OC(=O)NC2CC2)[C@@H](OC(=O)NC2CC2)Cn2c(=O)ccc(=O)n21)S(=O)(=O)c1ccc(C)cc1", "activation": "-6.57%"},
      {"compound": "N#Cc1ccccc1CN1C(=O)S/C(=C/c2cccn2-c2cccc(C(=O)O)c2)C1=O", "activation": "26.4% (active)"},
      {"compound": "COc1ccc(S(=O)(=O)N(C)C)cc1NC(=O)COC(=O)c1n[nH]c2ccccc12", "activation": "0.55%"},
      {"compound": "O=[N+]([O-])c1ccc(C(S(=O)(=O)Cc2ccccc2)S(=O)(=O)Cc2ccccc2)cc1", "activation": "4.44%"},
      {"compound": "Cc1cccc(N(CC(=O)N2CCCC2)S(C)(=O)=O)c1C", "activation": "-6.73%"},
      {"compound": "Cc1ccc(C=O)c([B-](F)(F)F)c1", "activation": "-6.39%"},
      {"compound": "Cc1ccc(C(=O)OCC(=O)N2CC(C)CC(C)C2)cc1S(=O)(=O)N1CCCCC1", "note": "(configuration not stated)", "activation": "2.86%"},
      {"compound": "N#CCCC(C#N)(c1cccnc1)N1CCOCC1", "note": "(configuration not stated)", "activation": "9.19%"},
      {"compound": "CC(C)CC1C(=O)N(Cc2cn(Cc3ccco3)nn2)CCS(=O)(=O)N1Cc1ccc(-c2ccc(Cl)c(Cl)c2)cc1", "note": "(configuration not stated)", "activation": "-7.28%"},
      {"compound": "COc1ccc(NS(=O)(=O)c2ccc(NC(=O)c3ccc(N(C)S(C)(=O)=O)cc3)cc2)cc1", "activation": "9.45%"},
      {"compound": "Cc1ccccc1NC(=O)Cc1nc(COC(=O)CNC(=O)c2ccc(Cl)cc2Cl)cs1", "activation": "4.88%"},
      {"compound": "Cc1noc(C)c1S(=O)(=O)N(C)C[C@H]1OCCCC[C@@H](C)Oc2ccc(NC(=O)CCCN(C)C)cc2C(=O)N([C@H](C)CO)C[C@@H]1C", "activation": "-9.82%"},
      {"compound": "O=S(=O)(c1ccc(Cl)s1)N1CCC2(CC1)OCCO2", "activation": "-0.53%"},
      {"compound": "Cc1cc(C)c2c(=O)n3c(nc2c1)C(CC(C)C)NC(=O)c1cc2ccccc2cc1-3", "note": "(configuration not stated)", "activation": "-8.23%"},
      {"compound": "CC1CCN(C(=O)CSc2nnc(-c3ccco3)n2N)CC1", "activation": "-3.33%"},
      {"compound": "O=C(ON=C1CCN(S(=O)(=O)c2ccccc2)CC1)c1ccc(Cl)cc1", "activation": "6.75%"},
      {"compound": "CCOc1cc(C(=O)Nc2ccc(S(=O)(=O)Nc3cnc4ccccc4n3)cc2)cc(OCC)c1OCC", "activation": "-1.58%"},
      {"compound": "CC1(c2cccc(N)c2)OCCO1", "activation": "-5.54%"},
      {"compound": "CCOC(=O)c1cc(-c2sc(NC(=O)c3ccccc3)nc2C)n(-c2ccc(Br)cc2)n1", "activation": "4.25%"},
      {"compound": "CC1=C(C(=O)N2CCOCC2)CC(CC(=O)NCc2cccc3ccccc23)C(=O)N1CCC1=CCCCC1", "note": "(configuration not stated)", "activation": "-16.2%"},
      {"compound": "Cc1ccc(NC(=O)COC(=O)CN2CCSC2=O)cc1F", "activation": "-5.13%"},
      {"compound": "CCOC(=O)c1cnn2c(SC)ncnc12", "activation": "1.57%"},
      {"compound": "COc1ccc(NC(=O)c2ccc(C#CC(C)(C)O)cc2)cc1", "activation": "23.1% (active)"},
      {"compound": "C[C@H]1CN([C@@H](C)CO)C(=O)CCCn2cc(nn2)CO[C@@H]1CN(C)S(=O)(=O)c1ccccc1C#N", "activation": "-3.32%"},
      {"compound": "CN(C(=O)CSc1nnc(Nc2ccccc2)s1)C1CCS(=O)(=O)C1", "note": "(configuration not stated)", "activation": "19.6% (active)"},
      {"compound": "COCCCN1C(=O)C(CC(=O)NCc2cccs2)CC(C(=O)N2CCOCC2)=C1C", "note": "(configuration not stated)", "activation": "-6.5%"},
      {"compound": "C[C@@H]1CCCCO[C@H](CN(C)Cc2ccccc2)[C@@H](C)CN([C@H](C)CO)C(=O)c2cc(NS(=O)(=O)c3ccc(Cl)cc3)ccc2O1", "activation": "-4.59%"}
    ]}
  ]
}
